Source: PubChem BioAssay (NCATS)
Inconclusive results are not listed. Active and inactive are the calls of the source. Calls come from the whole dose curve; as a rule, active = well fitted curve in the direction sought with a large enough effect; inconclusive = small, poorly fitted or top-dose-only effect, or another doubt; inactive = no such curve, though single readings can be large; an effect the other way counts as inactive or inconclusive.

Tests used:
[1] = Cellular Toxicity (caspase-3) Hek293 (AID 664); conditions: HEK293 caspase-3 activation, DMSO = 0%, 100 µM tamoxifen = 100%; at 92.2 µM (top of the series);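 note: cells exposed to compound for 16 h at 37 °C before readout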
Method in brief: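 Apoptosis readout: Caspase-Glo 3/7 signal in human HEK293 cells following 16-hour compound incubation. Responses scaled between DMSO baseline and 100 uM tamoxifen.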

[2] = Cellular Toxicity (caspase-3) N2a (AID 665); conditions: Potency: caspase-3 activation;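 note: compound exposure lasted 16 h at 37 °C before readout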
Method in brief: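 Concentration-response qHTS: compound-induced caspase-3/7 luminescence in N2a cells (16 h, 37 °C), relative to DMSO and 10 uM staurosporine controls; AC50 obtained using the standard Hill equation.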

[3] = Cellular Toxicity (caspase-3) NIH 3T3 (AID 666);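 note: caspase signal read after 16 h compound exposure; 0% = DMSO basal and 100% = 100 µM tamoxifen stimulation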
Method in brief: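 Activity: caspase-3/7 induction, NIH 3T3 cells, 16 hr treatment at 37°C, luminescent Caspase-Glo detection; AC50 via Hill equation.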

[4] = Cellular Toxicity (caspase-3) Renal Proximal Tubule (AID 667);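 note: cells exposed to compound for 16 hours at 37 °C before detection; 0% = DMSO basal and 100% = 10 µM staurosporine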
Method in brief: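 In qHTS format, rat primary proximal tubule cells seeded at 1000 per well are exposed to compounds for 16 hours at 37 °C. An increase in Caspase-Glo 3/7 luminescence indicates caspase activation.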

[5] = target: Cytochrome P450 3A4 (Homo sapiens) (UniProt P08684); test: qHTS Assay for Activators of Cytochrome P450 3A4 (AID 885); note: nearly all actives have a fitted effect of over 65% in size
Method in brief: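 Human CYP3A4 dealkylates Luciferin-PPXE to luciferin, which luciferase detection converts to light. Substrate was at its KM (25uM), buffer 200mM KPO4, reaction 60 min at RT.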

[6] = Cell Viability - LYMP2-001 (AID 921);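 note: 0% = DMSO only and full inhibition = tetraoctylammonium bromide control wells; nearly all actives have a fitted effect of over 70% in size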
Method in brief: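 qHTS, 1536-well; lymphoblastoid cells, 24 hr compound, 37 C; ATP by CellTiter-Glo, 30 min RT; luminescence; Hill-fit AC50.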

[7] = MultiTox-Fluor Cytotoxicity Assay - LYMP1-001 - Dead Cells (AID 946);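 note: 0% = DMSO and 100% = tetraoctylammonium bromide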
Method in brief: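 LYMP1-001 lymphoblastoid cells (2500/well) treated 16 h at 37 C. Dead-cell protease cleavage of bis-AAF-R110 read at Ex/Em 485/520. Normalized to DMSO and 15 uM tetraoctylammonium bromide; AC50 from Hill fits.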

[8] = MultiTox-Fluor Cytotoxicity Assay - LYMP1-001 - Live Cells (AID 947);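 note: 0% = DMSO only and full inhibition = tetraoctylammonium bromide control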
[9] = Cell Viability - LYMP1-002 - Assay at 16 hr (AID 948);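 note: 0% = DMSO alone and full effect = 92 µM tetraoctylammonium bromide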
Method in brief: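 Acute cytotoxicity is scored as a concentration-dependent fall in intracellular ATP in a human lymphoblastoid line (LYMP1-002) after 16 hr compound exposure at 37 C, measured by luciferase luminescence.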

[10] = MultiTox-Fluor Cytotoxicity Assay - LYMP1-002 - Live Cells (AID 955); note: % is set by controls: 0 for no effect and ±100 for the full control effect
Method in brief: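 In this qHTS viability format, lymphoblastoid cells (LYMP1-002, human) received compound for 16 hr at 37 C. Fluorogenic GF-AFC cleavage by viable cells was detected at 405/510 nm after 1 h at room temperature.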

[11] = MultiTox-Fluor Cytotoxicity Assay - LYMP1-003 - Dead Cells (AID 961);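 note: 0% = DMSO and 100% = tetraoctylammonium bromide; nearly all actives have a fitted effect of over 70% in size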
Method in brief: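 LYMP1-003 human lymphoblastoid cells (2500/well) exposed to compound 16 h at 37 C in complete medium; dead-cell protease read with bis-AAF-R110 fluorescence (Ex/Em 485/520) after 60 min at room temperature. Normalized to DMSO and 15 uM tetraoctylammonium bromide; AC50 from Hill fit.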

[12] = MultiTox-Fluor Cytotoxicity Assay - LYMP1-003 - Live Cells (AID 962);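 note: 0% = DMSO only and full loss = 92 µM tetraoctylammonium bromide; cytotoxic hits lower the live-cell protease signal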
Method in brief: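 Human lymphoblastoid line LYMP1-003 in complete culture medium, treated 16 hr with titrated compounds. Viable cells quantified via cell-permeant GF-AFC substrate fluorescence; AC50 derived by Hill fitting.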

[13] = Cell Viability - LYMP1-003 - Assay at 24 hr (AID 963);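 note: plate controls were DMSO only for no effect and tetraoctylammonium bromide positive control for full effect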
Method in brief: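 The lymphoblastoid line was treated with titrated compounds for 24 hours, and viable cell number estimated from luciferase-based ATP luminescence.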

[14] = Cell Viability - LYMP1-003 - Assay at 40 hr (AID 964); note: % is set by controls: 0 for no effect and ±100 for the full control effect; nearly all actives have a fitted effect of over 60% in size
Method in brief: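 Acute toxicity is scored as a concentration-dependent loss of intracellular ATP in LYMP1-003 cells (2500/well, complete medium) after 40 hr at 37 C, measured by CellTiter-Glo luminescence; AC50 values derive from standard Hill modelling.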

[15] = Cell Viability - LYMP2-003 (AID 965);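 note: cells exposed to compounds for 24 h before reading; 0% = DMSO only and full effect = 92 µM tetraoctylammonium bromide; nearly all actives have a fitted effect of over 50% in size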
Method in brief: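 Acute cytotoxicity is scored as a concentration-dependent drop in intracellular ATP, measured by luciferase luminescence in human lymphoblastoid cells treated for 24 hours at 37 C. AC50 values derive from Hill-equation modelling.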

[16] = Cell Viability - LYMP2-004 (AID 966);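 note: plate controls were DMSO only for no effect and tetraoctylammonium bromide control for full effect; nearly all actives have a fitted effect of over 65% in size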
Method in brief: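 Viable-cell number estimated from ATP luminescence (CellTiter-Glo) in 2500 human lymphoblastoid cells/well after 24 hr at 37 C with compound. AC50 fitted to the standard Hill equation.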

[17] = Cell Viability - LYMP2-005 (AID 967);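 note: plate controls were DMSO only for no effect and 92 µM tetraoctylammonium bromide control for full effect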
Method in brief: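 qHTS viability screen in LYMP2-005 cells: 24 h at 37 C with compound, ATP luminescence via CellTiter-Glo, AC50 from Hill curves.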

[18] = Cell Viability - LYMP2-011 (AID 969);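 note: 0% = DMSO only and full inhibition = 92 µM tetraoctylammonium bromide; nearly all actives have a fitted effect of over 60% in size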
Method in brief: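 Cells seeded at 2500 per well rest 5 hr before compound addition, then incubate 24 hr at 37 C. CellTiter-Glo reagent is added for 30 min at room temperature before luminescence detection.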

[19] = Cell Viability - LYMP2-013 (AID 970);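 note: 0% = DMSO only and full inhibition = tetraoctylammonium bromide control; nearly all actives have a fitted effect of over 55% in size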
Method in brief: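 In complete culture medium, human lymphoblastoid cells were dosed for 24 hr at 37 C, with tetraoctylammonium bromide (6.4pM to 92 uM) as positive control. Viability reflects luciferase-based ATP signal; AC50 derived from concentration-response curves.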

[20] = Cell Viability - LYMP2-015 (AID 971);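 note: 0% = DMSO only and full effect = 92 µM tetraoctylammonium bromide; nearly all actives have a fitted effect of over 55% in size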
Method in brief: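 AC50 values reflect Hill-model fits of ATP-based luminescence (CellTiter-Glo) from a human lymphoblastoid line, 2500 cells/well, treated 24 hr at 37 C.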

[21] = Cell Viability - LYMP2-017 (AID 972);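 note: cells exposed to compound for 24 hours at 37 °C; % is set by controls: 0 for no effect and ±100 for the full control effect; nearly all actives have a fitted effect of over 55% in size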
Method in brief: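 In this qHTS format, lymphoblastoid cells in complete medium receive test compound for a day at 37 C before ATP content is quantified by luciferase luminescence. Reported AC50 figures come from standard Hill-equation curve fitting.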

Chain of Cytochrome P450 3A4 (Homo sapiens) (P08684 whole entry, looked up): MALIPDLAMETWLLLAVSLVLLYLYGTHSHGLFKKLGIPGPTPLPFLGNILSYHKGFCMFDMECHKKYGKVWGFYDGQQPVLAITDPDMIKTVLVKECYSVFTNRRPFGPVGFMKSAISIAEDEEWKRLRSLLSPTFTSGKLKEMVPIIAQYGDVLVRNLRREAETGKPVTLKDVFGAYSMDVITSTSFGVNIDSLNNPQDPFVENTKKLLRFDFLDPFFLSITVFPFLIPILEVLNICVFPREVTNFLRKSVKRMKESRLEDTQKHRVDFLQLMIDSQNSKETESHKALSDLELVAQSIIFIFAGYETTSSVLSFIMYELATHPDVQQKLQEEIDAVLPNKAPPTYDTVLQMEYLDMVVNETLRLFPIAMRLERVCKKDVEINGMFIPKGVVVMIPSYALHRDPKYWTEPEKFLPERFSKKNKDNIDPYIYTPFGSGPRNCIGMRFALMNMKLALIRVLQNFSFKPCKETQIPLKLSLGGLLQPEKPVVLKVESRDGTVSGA

O=C=Nc1ccc(Cc2ccc(N=C=O)cc2)cc1
inactive: caspase-3 activation [1] -1.82% | Potency [2] | Potency [3] | outcome [4] | Potency [5] | Potency [6] | Potency [7] | Potency [8] | Potency [9] | Potency [10] | Potency [11] | Potency [12] | Potency [13] | Potency [14] | Potency [15] | Potency [16] | Potency [17] | Potency [18] | Potency [19] | Potency [20] | Potency [21]
